IP6K1 inh – blocks human inositol hexakisphosphate kinase 1; AID 1645851; Q92551; IP6K1 kinase, ADP-Glo luminescence, 2 h; stronger effect = lower value; activity change, % (series mostly up to about 58 µM); actives 0.81% (n = 140,000); in the data active means activity change below about -25%; further: on the % scale 0 is the no-effect control and ±100 the full control effect
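ADP-Glo luminescence measures ADP made by human IP6K1 during a 2 h RT reaction with ATP/IP6 (mix at 1.3 mM/130 uM); top library doses 57.5 and 19.1 uM final.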
KDM5B inh – KDM5B demethylase inhibition; Potency, µM (series often up to 57.7 µM), most hits filed as inhibitors; actives 2.6% (n = 220,000); Q9UGL1; KDM5B demethylase, FDH-coupled NADH fluorescence (FDH is formaldehyde dehydrogenase); further: potency means the concentration at half of the fitted maximal effect; 0% is about no effect; nearly all actives have a fitted effect of over 70% in size
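Compound dilutions met 200 nM (final) KDM5BΔAP for 10 min at room temperature before substrate addition. The substrate mix held 12.5 µM H3K4me3 with cofactors 25 µM α-ketoglutarate and 50 µM Fe²⁺. NADH signal gain over 30 min defined activity.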
The depositor's hits bear a star; i = inactive; ? = inconclusive; / = no result shown. In the library only some 2.8% were active in any assay of this set; here they are far more common.

SMILES	IP6K1 inh	KDM5B inh
Cc1cccc2cc(C(=O)N3CC[C@H](CO)[C@H](O)C3)oc12	-9	i
O=C(Nc1nn[nH]n1)c1cccc(S(=O)(=O)N2CCCCCC2)c1	/	i
COc1ccc(OC)c(NC(=O)c2cc3n(n2)CC(c2ccc4c(c2)OCO4)OC3)c1 (centres undefined)	-3	i
COc1cccc(C(=O)N2CC(Oc3cccc(-c4nc(-c5ccccc5)no4)c3)C2)c1	-3	i
COc1ccc(C(=O)NC2CCN(C(=O)c3ccc(-c4cncnc4)cc3)CC2)cc1	-16	/
Cn1ncc(N2CCC(CNC(=O)c3cn4cccnc4n3)C2)cc1=O (centres undefined)	-9	28µM*
Cc1cccc(CNC(=O)Cc2ccc(N(Cc3ccc(F)cc3)C(=O)c3ccco3)cc2)c1	10	?
Cc1cc(C(=O)N2CCn3nc(C(C)O)cc3C2)c2ccc(F)cc2n1 (centres undefined)	3	i
COc1ccc(C(=O)N2CCCC(c3nn(C)c(=O)n3C(C)C)C2)cc1OC (centres undefined)	22	/
COc1ccc(-c2cc(-c3ccc4c(c3)C(=O)NC4)cn3cncc23)cc1	-6	?
Cc1cccc(CNC(=O)c2ccc(Cn3c(SCc4ccccc4)nc4cccnc43)cc2)c1	-11	?
COc1ccc(-c2nnc3ccc(NCCc4ccccc4)nn23)nc1	-19	i
CCN1C(=O)N/C(=C/c2cn(CC(=O)Nc3ccc(C)cc3)c3ccccc23)C1=O	/	i
O=C(CCC[C@H]1NC[C@@H]2C[C@H]1CN(Cc1ccccc1)C2)NCC1CCCCC1	7	i
CN1Cc2cc(F)ccc2N(CC(O)COc2ccccc2)CCC1=O (centres undefined)	-4	/
CCSc1ncc(CN2CCN(c3ccc4nccn4n3)CC2)cn1	14	28µM*
Cn1ncc2c(C(=O)N3CCCC3)cc(-c3ccc(C(F)(F)F)cc3)nc21	-9	/
CN1CCC2(C1)CN(Cc1ccccc1)c1ccc(C(=O)NCC[S+](C)(=O)[O-])cc12 (centres undefined)	-4	35µM*
O=C(Cc1ccc(F)cc1)NCCc1cnc[nH]1	/	i
Cc1cn2nc(C(=O)Nc3ccc4c(c3)OCCO4)cc2c(N(C)Cc2ccccc2)n1	13	28µM*
CC(C)CNc1nccc(C2(c3ccccc3Cl)CCNCC2)n1	9	22µM*
COc1ccc(-c2cc(NCCO)nc3[nH]ccc23)cc1C(F)(F)F	12	?
COCCNC(=O)c1ccc2c(c1)N(C)C(CC(=O)N1CCC(C)CC1)CO2 (centres undefined)	0	20µM*
COc1ccc(-c2nc(C3CC3)nc3c2CCN(Cc2ccc(C(F)(F)F)cc2)CC3)cc1	-5	50µM*
CC(C)Cc1noc(CSc2cc(C(N)=O)c3ccccc3n2)n1	/	i
SMILES	IP6K1 inh	KDM5B inh
CN1CCCN(Cc2ccc3c(c2)OCO3)c2ccccc21	22	/
Cc1ccc(-c2cccc(CN3CCCC(NC(=O)Nc4ccc(Cl)cc4)C3)c2)cc1Cl (centres undefined)	-7	/
Cc1ccc(CNC(=O)c2ccc(NC(=O)c3cc4c(=O)[nH]c(C)cn4n3)cc2)cc1	-9	3.2µM*
CCOc1ccc(NC(=O)c2nc(S(=O)(=O)Cc3ccccc3F)ncc2Cl)cc1	-6	?
Cn1ccnc1-c1ccc(N2CCCC(CO)(CCOc3ccccc3)C2)nn1 (centres undefined)	7	32µM*
COc1cc(Cl)ccc1-c1ccc(COc2ccc3c(cnn3CCC(=O)O)c2)cc1	-9	?
Cn1ncc2c(C(=O)CCc3ccc(F)cc3)cc(-c3ccc(Cl)cc3Cl)nc21	-6	/
CCOc1ccccc1C(=O)NCc1nnc2ccc(-c3ccc(C)c(C)c3)nn12	3	32µM*
COc1ccc(CN2C[C@@H]3C[C@@H](C(N)=O)N(C(=O)CC4CCCC4)c4cccc(c43)C2=O)cc1	8	/
Fc1cccc(CN2CCNc3cnc(OCc4cccnc4)cc3C2)c1	-17	?
CC1(COc2ccc3[nH]ccc3c2)COc2ccc(C(=O)NC3CC3)cc2N1 (centres undefined)	-14	32µM*
Cc1ccc(CNC(=O)C2CCc3nc(N4CCN(C(=O)C(C)C)CC4)sc3C2)o1 (centres undefined)	19	i
Cc1ccc(N2CCN(C(=O)Cc3c(C(=O)O)c(C)cn3C)CC2)c(C)c1	4	i
COCCCNc1nc(-c2c(C)noc2C)cc2cc(CN(C)C)oc12	-9	i
CCc1ccccc1-n1c(N)c(C(=O)OC)sc1=S	/	i
O=C(Cn1ccn2nc3c(c2c1=O)CCCC3)NCc1ccccc1	-14	25µM*
O=C(c1nc(-c2ccc(F)cc2)c2cnccn12)N1CCN(c2ncccn2)CC1	1	25µM*
COc1cccc(-c2ncc3c(n2)OCCN(c2ccccc2)C3=O)c1OC	14	i
CNC(=O)c1cc(C2CC2)nc2onc(C3CCCN3C(=O)NC3CCCC3)c12 (centres undefined)	8	/
COc1ccc(N2CCN(C(=O)COc3cccc(-c4nnc5n4CCCC5)c3)CC2)cc1	5	i
COc1ccc(CNC(=O)CC2CCCCN(C)C2=O)cc1 (centres undefined)	5	/
O=C(NCc1ccccc1F)c1ccc2nnc(C3CCOCC3)n2c1	-8	/
Cc1ccc(-c2ccc3nnc(CNC(=O)COc4cccc(C)c4)n3n2)cc1	-13	10µM*
Cc1nnc2ccc(N3CCCN(C(=O)c4ccccc4)CC3)nn12	-2	/
O=C(Cc1ccccc1)Nc1cc(-c2cccnc2)nn1-c1ccccc1	3	/
SMILES	IP6K1 inh	KDM5B inh
Cc1ccc(C)c(C(C)NC(=O)Nc2ccccc2Br)c1 (centres undefined)	/	i
COCCN1Cc2ccc(NCc3ccccc3)nc2C(C)(C(=O)Nc2ccn(C)n2)C1 (centres undefined)	6	35µM*
COCC(=O)NC1CCN(Cc2cccc(-c3cccs3)c2)CC1	8	/
COc1ccc(CCC(=O)N2CCC(F)(C(=O)N3CCCC3)CC2)cc1	11	/
C=CCCOC(=O)N1C[C@@H](C(N)=O)[C@@H]2Oc3c(C)cccc3[C@@H]21	7	/
CCOc1cc(C2C(C(=O)OC)=C(C)NC3=C2C(=O)c2ccccc23)ccc1OCC#N (centres undefined)	/	i
O=C(c1ccc(F)cc1)N1CCC2(CC1)CC(N(Cc1ccc(F)cc1)C1CC1)CCO2 (centres undefined)	-11	i
COc1ccc2c(c1)CCN=C2C[C@H]1CN(C(=O)Cc2cccs2)CC[C@H]1CC(=O)O	-4	35µM*
O=C(NCc1nnc2c(-c3nc(C4CC4)no3)cccn12)C1CCC1	2	28µM*
Cn1ncc2c(C(=O)NCC3CC3)cc(-c3ccccc3F)nc21	-1	/
Cc1noc2c(NCCN(C)C)cc(-c3ccc(F)cc3)nc12	5	i
CC(C)c1cccc(NC(=O)c2ccc(Cn3ccn4nc5c(c4c3=O)CCCC5)cc2)c1	25	22µM*

Screening data deposited in PubChem by National Center for Advancing Translational Sciences (NCATS).
